{
  "source": "PubChem BioAssay",
  "data": [
    {"molecular_target": "Fibroblast growth factor 2 (Homo sapiens) (UniProt P09038)", "sequence (P09038 whole entry, looked up)": "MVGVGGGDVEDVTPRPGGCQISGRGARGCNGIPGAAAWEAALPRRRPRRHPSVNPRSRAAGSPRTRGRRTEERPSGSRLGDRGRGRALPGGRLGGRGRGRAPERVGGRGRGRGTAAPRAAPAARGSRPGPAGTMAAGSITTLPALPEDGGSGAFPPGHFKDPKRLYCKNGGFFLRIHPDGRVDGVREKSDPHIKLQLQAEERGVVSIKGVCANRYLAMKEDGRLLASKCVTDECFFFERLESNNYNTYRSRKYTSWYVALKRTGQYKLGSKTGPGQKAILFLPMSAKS", "assay": "FGF2 binders on small-molecule microarrays, primary screen, biochemical, small-molecule microarray, 635/667 nm fluorescence (AID 1133)", "conditions": "small-molecule microarray binding, FGF2, fluorescence 635/667; higher = more signal", "values": [
      {"compound": "CCCC[C@@H](O)C1=C(C)Cn2c(=O)n(-c3ccccc3)c(=O)n2[C@H]1CO", "composite z-score": 0.0632},
      {"compound": "CCOC(=O)C[C@H]1[C@H](OC(=O)c2cc3ccccc3oc2=O)[C@@H](NC(=O)Cc2ccc(OC)cc2)c2cc(OCCCO)ccc2N1C(=O)Cc1ccc(OC)cc1", "composite z-score": 0.453},
      {"compound": "COC(=O)C1=CC(CCCO)=CC(c2ccc(CN3CCCC3)cc2)N(C)C=C1C(=O)OC", "note": "(stereo not given)", "composite z-score": -0.232},
      {"compound": "CCOC(=O)C[C@H]1[C@H](OC(=O)c2ccc(-c3ccccc3)cc2)[C@@H](NC(=O)c2ccc(-c3ccccc3)cc2)c2cc(OCCCO)ccc2N1C(=O)c1ccccc1", "composite z-score": 0.64},
      {"compound": "COc1ccc(C(=O)Nc2cccc(CN3C(=O)[C@]4(O[C@H](CC(=O)N(CCO)Cc5ccccc5)[C@@H]([Si](C)(C)c5ccc(OC)cc5)[C@@H]4C)c4ccccc43)c2)cc1", "composite z-score": 1.15},
      {"compound": "O=C(N1CCOCC1)[C@]1(CCS(=O)(=O)c2ccccc2)N=C(c2ccc(OCCCO)cc2)O[C@@H]1c1ccccc1", "composite z-score": 0.23},
      {"compound": "CC(C)c1ccc(NN2C(C(O)c3ccccc3)C=CC3C(=O)N(c4ccccc4)C(=O)C32)cc1", "note": "(stereo not given)", "composite z-score": -0.522},
      {"compound": "COc1ccc([Si](C)(C)[C@H]2[C@H](CC(=O)N3CCC[C@H]3CO)O[C@@]3(C(=O)N(C)c4c(Br)cc(C)cc43)[C@@H]2C)cc1", "composite z-score": 1.86},
      {"compound": "COCCCNC(=O)[C@]1(Cc2ccccc2N=[N+]=[N-])N=C(c2ccc(OCCCO)cc2)O[C@@H]1c1ccccc1", "composite z-score": 0.94},
      {"compound": "[N-]=[N+]=NCc1ccccc1[C@H]1OC(c2ccc(OCCCO)cc2)=N[C@@]1(Cc1ccccc1N=[N+]=[N-])C(N)=O", "composite z-score": 0.27}
    ]}
  ]
}
